Pf growth 96h = Primary qHTS for delayed death inhibitors of the malarial parasite plastid, 96 hour incubation; P. falciparum luciferase reporter growth, 96 h; Potency, µM (titrated, usually from 28.7 µM), usual class: inhibitors; actives 6.9% (n = 320,000); AID 504834, 2011
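Parasite growth measured via integrated firefly luciferase reporter in P. falciparum. Infected erythrocytes at 2% hematocrit, 0.05% parasitemia final were treated 96 hours at 37 C under 5% CO2, and luminescence was read.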
Cycloheximide cs = Cycloheximide Counterscreen for Small Molecule Inhibitors of Shiga Toxin. max response, %. actives 12% (n = 300,000). cell reporter, cycloheximide protein synthesis inhibition counterscreen; in the data active means max response mostly above about 13%, no sharp cut-off; inactive means mostly below about 14%; further: read at 38.3 µM for the half of the compounds with a filed dose
Shiga inhibitor = A qHTS for Small Molecule Inhibitors of Shiga Toxin | Vero cells, Shiga toxin protein synthesis inhibition reporter | inhibition, % at 38.7 µM | actives 9.2% (n = 290,000); in the data active means inhibition mostly above about 28%, no sharp cut-off; inactive means mostly below about 43%
Pf growth 48h = Primary qHTS for delayed death inhibitors of the malarial parasite plastid, 48 hour incubation | P. falciparum luciferase growth in erythrocytes, 48 h | Potency, µM (top dose mostly 28.7 µM), actives largely listed as inhibitors | AID 504832, 2011 | actives 5.9% (n = 310,000)
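Here the parasites carry a stable luciferase gene and grow inside erythrocytes in Albumax-based RPMI medium with compound for one erythrocytic cycle. Activity is scored as loss of luminescent signal.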
Of the large screens only hits and unclear results are named; the others gave an inactive call. Compounds with a hit are over-represented: about 21% of the library has one in this group of screens. Unless noted, the call rests on the fitted dose curve; in most records, active means well fitted inhibition curve with a large enough effect; inconclusive means small, poorly fitted or top-dose-only effect, or another doubt; inactive means no such curve, though single readings can be large or run the other way.

CC(C)CN1CC(=O)N2C(c3ccccc3)c3[nH]c4ccccc4c3C[C@H]2C1=O (some centres not stated)	Pf growth 96h inconclusive, Pf growth 48h 11.7µM
Cc1cc(C[n+]2ncsc2N)c2ncccc2c1	none
CCCCn1c(N)c(N(CCOC)C(=O)c2c(C)noc2C)c(=O)[nH]c1=O	none (no result: Cycloheximide cs, Shiga inhibitor)
O=C(Nc1cccc(Cl)c1)c1ccc2c(c1)SC1=NS(=O)(=O)CCN12	Pf growth 96h inconclusive, Pf growth 48h inconclusive
CC(=O)N1CCc2cc(C(=O)CN3CCN(c4ccccn4)CC3)ccc21	Cycloheximide cs 36.6, Shiga inhibitor 76.7
NC(=O)c1ccsc1NC(=O)c1cc(=O)c2ccccc2o1	Cycloheximide cs 44
Cc1cccc(N(CC(=O)NC2CCCCC2)C(=O)CCCC(=O)Nc2ccccn2)c1C	none
CCOC(=O)c1ccccc1NC(=O)CSc1ccc(-c2ccccn2)nn1	Pf growth 96h inconclusive, Pf growth 48h inconclusive
CC1Cc2ccccc2N1C(=O)C1CC(=O)N(c2ccccc2)C1 (configuration not stated)	none
CCC[C@@H](CNC)NC[C@H](Cc1ccccc1)NCCCCc1ccccc1	Pf growth 96h 1.7µM, Pf growth 48h inconclusive
Cc1ccc(S(=O)(=O)NCC(=O)N(CC(=O)NCc2ccc(F)cc2)CC2CCCO2)cc1 (configuration not stated)	Pf growth 96h inconclusive
O=C(CSc1nc2ccc(NC(=O)CSc3nnnn3Cc3ccccc3)cc2s1)Nc1ccccc1	Pf growth 96h inconclusive, Pf growth 48h 13µM
Cc1sc(N)nc1-c1ccc(Oc2ccccc2)cc1	Pf growth 96h inconclusive, Cycloheximide cs 19
COC(=O)c1ccc(CNC(=O)COC(=O)c2ccccc2-c2ccccc2)cc1	Pf growth 48h inconclusive (no result: Cycloheximide cs, Shiga inhibitor)
Cc1ccc(C)c2sc(N3CCN(C(=O)c4ccc([N+](=O)[O-])o4)CC3)nc12	Pf growth 96h 0.33µM, Pf growth 48h 0.83µM (no result: Cycloheximide cs, Shiga inhibitor)
CCn1c(COC(=O)CNC(=O)c2ccccc2)nc2cc(S(=O)(=O)N(C)C)ccc21	none (no result: Cycloheximide cs, Shiga inhibitor)
N=c1c2c(n(Cc3ccc(F)cc3)c3c1CCC3)CCC2	Pf growth 48h 0.117µM
COc1ccc(OC)c(C(=O)Cn2c3[n+](c4ccc(C(F)(F)F)cc42)CCCCC3)c1	Pf growth 96h 0.52µM, Pf growth 48h inconclusive
COc1ccc2c(c1)CCc1c(C(=O)N3CC4(C)CC3CC(C)(C)C4)noc1-2 (configuration not stated)	Pf growth 96h inconclusive, Pf growth 48h 14.7µM
Cn1c(SCc2ccc(Cl)cc2Cl)nc(C(F)(F)F)cc1=O	none
COc1ccc(CCN2CCC(Nc3nc4ccccc4n3Cc3ccc(F)cc3)CC2)cc1	Pf growth 96h 0.74µM, Pf growth 48h 0.52µM
O=C(CNc1cc(S(=O)(=O)N2CCOCC2)ccc1NCC1CCCO1)Nc1ccc(F)c(F)c1 (configuration not stated)	Pf growth 96h inconclusive, Pf growth 48h inconclusive
COc1ccc2c(c1)C(c1ccccc1C)CC(=O)O2 (configuration not stated)	none (no result: Pf growth 96h, Pf growth 48h)
O=C(Nn1cc(C(=O)Nc2ccccc2F)c2ccccc2c1=O)c1cnccn1	Pf growth 96h inconclusive, Pf growth 48h 4.1µM
CC(NC(=O)c1cc2ccccc2o1)c1cccs1 (configuration not stated)	Pf growth 96h 8.28µM (no result: Pf growth 48h)
CNC(=O)Oc1ccc(-c2cn3cc(Cl)ccc3n2)cc1	Cycloheximide cs 21
COc1cccc(/C=C/C(=O)Nc2ccc3nc4n(c(=O)c3c2)CCCC4)c1OC	Pf growth 96h inconclusive, Shiga inhibitor 42, Pf growth 48h 2.1µM
Cc1ncc([N+](=O)[O-])n1CC(=O)Nc1cccc(C(F)(F)F)c1	none
CC(C)n1nnnc1SCC(=O)NC1CCCC1	Pf growth 96h 5.2µM
COc1cc(CN2CCC(CO)(CCOc3ccccc3)CC2)cc(OC)c1	Pf growth 96h 11.7µM, Pf growth 48h 11.7µM
CCN1c2ccccc2-c2nc3ccccc3n2C1c1cccs1 (configuration not stated)	Pf growth 96h 3.7µM, Pf growth 48h 8.3µM
COc1ccc(C(=O)COC(=O)Cn2cnc3ccccc3c2=O)c(OC)c1	none (no result: Cycloheximide cs, Shiga inhibitor)
CCOC(=O)N1CCN(C(=O)C2CCN(S(=O)(=O)c3ccc(NC(C)=O)cc3)CC2)CC1	Pf growth 96h 8.28µM, Pf growth 48h inconclusive
COc1ccc([C@H]2CC(=O)C=C(c3ccccc3OC)C2)cc1OC	Pf growth 48h inconclusive (no result: Cycloheximide cs, Shiga inhibitor)
O=C(CN1CCN(Cc2ccccc2F)C1=O)NCc1cccnc1	Pf growth 96h inconclusive
CCOC(=O)C1=C(C)N=c2s/c(=C/c3cccc(OCC(=O)O)c3)c(=O)n2C1c1ccc(F)cc1 (configuration not stated)	Pf growth 48h inconclusive
COC(=O)c1ccc(-n2c(C)cc(C(=O)CSc3ccc(NC(C)=O)cc3)c2C)cc1	Pf growth 96h inconclusive, Pf growth 48h inconclusive
CS(=O)(=O)c1ccc(Cl)c(NC(=O)CSc2nnc(-c3cccs3)n2N)c1	Pf growth 48h inconclusive (no result: Cycloheximide cs, Shiga inhibitor)
CCOc1cc(CNCCCN2CCOCC2)cc(Br)c1OCC(=O)Nc1cccc(C(F)(F)F)c1	Pf growth 96h 0.66µM, Pf growth 48h 1.2µM
COc1ccc(/C=C/C(=O)Nc2ccccc2C(N)=O)cc1S(=O)(=O)N1CCOCC1	Pf growth 96h 4.15µM, Pf growth 48h inconclusive (no result: Cycloheximide cs, Shiga inhibitor)
COC(=O)c1ccc(OCCOc2ccc(C(=O)OC)cc2)cc1	none (no result: Pf growth 48h)
Cc1cccc(C2=N[C@@H](CC(C)C)CO2)c1	Cycloheximide cs 33.5, Shiga inhibitor active (no result: Pf growth 96h, Pf growth 48h)
Cc1ccc(NC(=O)Nc2ccc3c(c2)CCC3)cc1	Cycloheximide cs 48, Shiga inhibitor 54
Nc1ccccc1C(=O)NCCN1CCNC1=O	none
Cc1ccc(C)c(N2C(=O)CC(Cc3ccccc3)C2=O)c1 (configuration not stated)	Pf growth 96h 15µM
C=C1CC2C(CC[C@]3(C)C(=O)CCC23)[C@]2(C)C=CC(=O)C=C12 (some centres not stated)	Pf growth 96h 13.5µM, Pf growth 48h inconclusive (no result: Cycloheximide cs, Shiga inhibitor)
OC[C@@H](O)C(O)[C@H](O)[C@H](O)CO (some centres not stated)	none (no result: Pf growth 96h, Pf growth 48h)
O=C(O)c1ccccc1-c1ccc(C=C2C(=O)N(c3ccccc3)C(=S)N(c3ccccc3)C2=O)o1	Pf growth 96h 12µM (no result: Shiga inhibitor)
COc1nc(Nc2ccc3c(c2)OCO3)nc(OC)n1	Shiga inhibitor 51.0 (no result: Pf growth 48h)
O=C(N/N=C/c1c[nH]c2ccccc12)c1ccccc1	Cycloheximide cs 47, Shiga inhibitor 128
CCC(C)NC(=O)c1ccc2c(c1)S(=O)(=O)c1ccccc1C2=O (configuration not stated)	Cycloheximide cs 32.1, Shiga inhibitor 14.3
Cc1ccccc1C(=O)Nc1nnc(CC(=O)N/N=C/c2ccco2)s1	none
CCOC(=O)c1c(NC(=O)Nc2ccccc2)sc(C)c1C	none
COC(=O)c1ccc(NC(=O)CSc2nc3ncccc3[nH]2)cc1	Cycloheximide cs 12
COc1cc(CNc2ccc(C(=O)O)cc2)cc(Br)c1OCC(=O)NC(C)(C)C	none
COc1cccc(/C=C/C(=O)Nc2cc(S(=O)(=O)N3CCOCC3)ccc2OC)c1	none (no result: Cycloheximide cs, Shiga inhibitor)
O=C(Nc1ccccc1F)N1CCC(NC(=O)C23CC4CC(CC(C4)C2)C3)CC1	Pf growth 96h inconclusive, Pf growth 48h inconclusive
CCCSc1ccc([C@H]2N[C@@](C)(C(=O)OC)[C@H]3C(=O)N(C)C(=O)[C@@H]23)cc1	none (no result: Cycloheximide cs, Shiga inhibitor)
CCN(CC)S(=O)(=O)c1ccc(C(=O)Nc2ccc(C(F)(F)F)n(C)c2=O)cc1	none
Cc1ccc(C(NC(=O)NN2CCN(C)CC2)C(Cl)Cl)cc1F (configuration not stated)	Cycloheximide cs 31.7, Shiga inhibitor 78.7
COc1ccc(CC2=C(O)c3ccccc3C(=O)C2=O)cc1	none

Screening data from PubChem.
